About 2,000 (36%) of roughly 5,500 compounds were called active. Not shown: some 18% with an inconclusive outcome. Rule as the data show it: active = normalized growth mostly below about 0.91 (no sharp cut-off); inconclusive = no clear call, values can overlap the other calls; inactive = mostly above about 0.92. This is one part of the list.
Test: chemical genetic growth profiling, strain panel (AID 1159580);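 also: tested at 20 µM; growth read once vehicle control cultures reached saturation at 30 °C; 1 = growth at the plate median or of vehicle wells; lower values mean less growth of the strain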
Conditions: S. cerevisiae deletion strains, growth OD
[1] = locus YAL013W, strain DEP1, stronger effect = lower value
[2] = locus YBR229C, strain ROT2, stronger effect = lower value
[3] = locus YDL101C, strain DUN1, stronger effect = lower value
[4] = locus YDR150W, strain NUM1, stronger effect = lower value
[5] = locus YEL061C, strain CIN8, stronger effect = lower value
[6] = locus YGR078C, strain PAC10, stronger effect = lower value
[7] = locus YHR030C, strain SLT2, stronger effect = lower value
[8] = locus YHR087W, strain rtc3, stronger effect = lower value
[9] = locus YJR043C, strain POL32, stronger effect = lower value
[10] = locus YJR075W, strain HOC1, stronger effect = lower value
[11] = locus YKL190W, strain CNB1, stronger effect = lower value
[12] = locus YLR039C, strain RIC1, stronger effect = lower value
[13] = locus YLR058C, strain SHM2 (second series), stronger effect = lower value
[14] = locus YLR085C, strain ARP6, stronger effect = lower value
[15] = locus YLR262C, strain YPT6, stronger effect = lower value
[16] = locus YML094W, strain GIM5, stronger effect = lower value
[17] = locus YMR219W, strain ESC1, stronger effect = lower value
[18] = locus YMR263W, strain SAP30, stronger effect = lower value
[19] = locus YMR307W, strain GAS1, stronger effect = lower value
[20] = locus YNL153C, strain GIM3, stronger effect = lower value
[21] = locus YNL298W, strain CLA4 (second series), stronger effect = lower value
[22] = locus YNL322C, strain KRE1, stronger effect = lower value
[23] = locus YNR030W, strain Alg12, stronger effect = lower value
[24] = locus YOL006C, strain TOP1, stronger effect = lower value
[25] = locus YPL055C, strain LGE1, stronger effect = lower value
[26] = locus YPL241C, strain CIN2, stronger effect = lower value
[27] = locus YPR135W, strain CTF4, stronger effect = lower value

Measured: normalized growth

CCOC(=O)c1ccc(NC(=S)N2CCOCC2)cc1
inactive: [1] 1.01 | [2] 0.979 | locus YCL061C, strain MRC1, stronger effect = lower value 0.939 | [3] 0.978 | [4] 0.945 | [5] 0.985 | [6] 0.99 | [7] 0.956 | [8] 0.974 | [9] 0.962 | [10] 0.947 | [11] 1.01 | [12] 1 | [13] 1.02 | [14] 0.991 | [15] 1 | [16] 0.978 | [17] 0.999 | [18] 0.933 | [19] 0.965 | [20] 0.982 | [21] 0.951 | [22] 1.01 | [23] 1.01 | [24] 0.805 | [25] 0.888 | [26] 0.988 | [27] 0.972

CCOC(=O)c1ccc(N2CCOCC2)c(N=Cc2cc(Cl)ccc2O)c1
active: [2] 0.901 | locus YDL134C, strain PPH21, stronger effect = lower value 0.781 | [5] 0.757 | [6] 0.892 | [7] 0.266 | [10] 0.855 | [11] 0.678 | [12] 0.434 | [14] 0.508 | [15] 0.38 | [16] 0.822 | [19] 0.41 | [21] 0.754 | [23] 0.885 | [24] 0.323 | [27] 0.516
inactive: [1] 0.94 | [3] 0.928 | [4] 0.91 | [8] 0.915 | [9] 0.946 | [13] 0.96 | [17] 0.947 | [18] 0.917 | [20] 0.951 | [22] 0.99 | [25] 0.884 | [26] 0.908

Cc1cc(N=C(N)N=C(N)N)no1
inactive: [1] 1.01 | [2] 1.01 | [3] 1.02 | [4] 0.902 | [5] 1 | [6] 1.01 | locus YGR229C, strain SMI1, stronger effect = lower value 0.993 | [7] 1 | [8] 1.02 | locus YJL187C, strain SWE1, stronger effect = lower value 1 | [9] 0.998 | [10] 1 | [11] 1 | [12] 1.01 | [13] 1.01 | [14] 0.988 | [15] 1.01 | [16] 1.03 | [17] 1 | [18] 1 | [19] 0.969 | locus YNL128W, strain TEP1, stronger effect = lower value 1.02 | [20] 1 | [21] 1.02 | [22] 1 | [23] 1.01 | [24] 1.02 | [25] 0.964 | [26] 1.01 | [27] 1.07

CCOC(=O)CCC(C#N)(c1ccc(Cl)cc1)N1CCOCC1 (stereo unspecified)
inactive: [1] 0.99 | [2] 0.997 | [3] 1.04 | [4] 1.05 | [5] 1 | [6] 1.01 | [7] 0.979 | [8] 0.978 | [9] 1.02 | [10] 1.01 | [12] 1.11 | [13] 0.982 | [14] 0.962 | [15] 1.01 | [16] 0.99 | [17] 0.983 | [18] 1.02 | [20] 0.993 | [21] 0.996 | [22] 0.988 | [23] 0.985 | [24] 0.904 | [25] 0.943 | [26] 0.992 | [27] 1.01
